# Whole data set: some 16,000 sequences, median “rpm ratio (pull-down/input)” near 0.94, cut for the highest 2% near 1.7. The sample holds the highest values, similar sequences and a random draw of the others, so the mix is not that of the screen.
# Biological target: T1, MBP-FoxP1dN (Mus musculus, UniProt P58462 326-579)
# T1 sequence: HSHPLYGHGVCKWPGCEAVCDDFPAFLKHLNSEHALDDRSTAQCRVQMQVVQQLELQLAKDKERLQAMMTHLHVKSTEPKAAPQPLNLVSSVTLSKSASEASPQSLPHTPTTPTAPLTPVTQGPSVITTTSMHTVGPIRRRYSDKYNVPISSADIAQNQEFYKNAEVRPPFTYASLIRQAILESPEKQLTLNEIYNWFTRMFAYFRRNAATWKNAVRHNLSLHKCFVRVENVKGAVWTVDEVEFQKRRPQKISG
# Test: PD-seq (MBP pull-down with sequencing); 20 mM Tris-HCl pH 7.5, 100 mM NaCl, 1.5 mM MgCl2, 0.4 uM protein, 0.1 uM dsDNA library, 30 min, room temperature, amylose pull-down; high values mean tight binding
# Conditions: protein: recombinant; tags: His6-MBP; chain copies: 2; dsDNA, one strand shown
# In short: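 The N-terminus-lacking fragment of mouse FoxP3 or FoxP1 carried a His6-MBP tag and was expressed in E. coli. At 0.4 µM it was incubated with 0.1 µM Klenow-filled degenerate double-stranded DNA library for 30 min at room temperature in Tris pH 7.5 buffer with NaCl and MgCl2, and complexes were caught on amylose resin, washed three times, released with proteinase K, PCR-barcoded and Illumina-sequenced. Binding is reads-per-million enrichment of pull-down over input with replicates pooled.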
row,Sequence,binding signal
1,GATGATTGTTCTCCCAGCTGATGAATTTGAATTATCGAGTAAACAAATTTTCCTAATCTTTCTGTTCAAGCGCCATCTAC,0.969 RPM ratio (pull-down/input)
2,GATGATTGTTCTCCCAGCTGATGAATTCTAAAAATCGAGTAAACAAATTTTCCTAATCTTTCTGTTCAAGCGCCATCTAC,0.995 RPM ratio (pull-down/input)
3,GATGATTGTTCTCCCAGCTGATGAATTGCTATGTTCGAGTAAACAAATTTTCCTAATCTTTCTGTTCAAGCGCCATCTAC,1.24 RPM ratio (pull-down/input)
4,GATGATTGTTCTCCCAGCTGATGAATTCCTAAAATCGAGTAAACAAATTTTCCTAATCTTTCTGTTCAAGCGCCATCTAC,0.966 RPM ratio (pull-down/input)
5,GATGATTGTTCTCCCAGCTGATGAATTTGAGCTTTCGAGTAAACAAATTTTCCTAATCTTTCTGTTCAAGCGCCATCTAC,0.854 RPM ratio (pull-down/input)
6,GATGATTGTTCTCCCAGCTGATGAATTATGTTGATCGAGTAAACAAATTTTCCTAATCTTTCTGTTCAAGCGCCATCTAC,2.81 RPM ratio (pull-down/input)
7,GATGATTGTTCTCCCAGCTGATGAATTGACGAACTCGAGTAAACAAATTTTCCTAATCTTTCTGTTCAAGCGCCATCTAC,1.03 RPM ratio (pull-down/input)
8,GATGATTGTTCTCCCAGCTGATGAATTATTAATTTCGAGTAAACAAATTTTCCTAATCTTTCTGTTCAAGCGCCATCTAC,1.34 RPM ratio (pull-down/input)
9,GATGATTGTTCTCCCAGCTGATGAATTCGTCTTGTCGAGTAAACAAATTTTCCTAATCTTTCTGTTCAAGCGCCATCTAC,0.827 RPM ratio (pull-down/input)
10,GATGATTGTTCTCCCAGCTGATGAATTCATCTTGTCGAGTAAACAAATTTTCCTAATCTTTCTGTTCAAGCGCCATCTAC,0.898 RPM ratio (pull-down/input)
11,GATGATTGTTCTCCCAGCTGATGAATTTATGCAGTCGAGTAAACAAATTTTCCTAATCTTTCTGTTCAAGCGCCATCTAC,1.11 RPM ratio (pull-down/input)
12,GATGATTGTTCTCCCAGCTGATGAATTTACATAATCGAGTAAACAAATTTTCCTAATCTTTCTGTTCAAGCGCCATCTAC,1.76 RPM ratio (pull-down/input)
13,GATGATTGTTCTCCCAGCTGATGAATTTCTTTCGTCGAGTAAACAAATTTTCCTAATCTTTCTGTTCAAGCGCCATCTAC,0.887 RPM ratio (pull-down/input)
14,GATGATTGTTCTCCCAGCTGATGAATTAATGTTTTCGAGTAAACAAATTTTCCTAATCTTTCTGTTCAAGCGCCATCTAC,2.45 RPM ratio (pull-down/input)
15,GATGATTGTTCTCCCAGCTGATGAATTGTATTAGTCGAGTAAACAAATTTTCCTAATCTTTCTGTTCAAGCGCCATCTAC,1.3 RPM ratio (pull-down/input)
16,GATGATTGTTCTCCCAGCTGATGAATTATGTGTATCGAGTAAACAAATTTTCCTAATCTTTCTGTTCAAGCGCCATCTAC,1.92 RPM ratio (pull-down/input)
17,GATGATTGTTCTCCCAGCTGATGAATTACGGGCATCGAGTAAACAAATTTTCCTAATCTTTCTGTTCAAGCGCCATCTAC,1.11 RPM ratio (pull-down/input)
18,GATGATTGTTCTCCCAGCTGATGAATTGTGTATATCGAGTAAACAAATTTTCCTAATCTTTCTGTTCAAGCGCCATCTAC,1.9 RPM ratio (pull-down/input)

row,Sequence,binding signal
1,GATGATTGTTCTCCCAGCTGATGAATTTGTCAAATCGAGTAAACAAATTTTCCTAATCTTTCTGTTCAAGCGCCATCTAC,1.17 RPM ratio (pull-down/input)
2,GATGATTGTTCTCCCAGCTGATGAATTACTGATGTCGAGTAAACAAATTTTCCTAATCTTTCTGTTCAAGCGCCATCTAC,1.37 RPM ratio (pull-down/input)
3,GATGATTGTTCTCCCAGCTGATGAATTAGTATTTTCGAGTAAACAAATTTTCCTAATCTTTCTGTTCAAGCGCCATCTAC,2.28 RPM ratio (pull-down/input)
4,GATGATTGTTCTCCCAGCTGATGAATTATTGTGGTCGAGTAAACAAATTTTCCTAATCTTTCTGTTCAAGCGCCATCTAC,1.51 RPM ratio (pull-down/input)
5,GATGATTGTTCTCCCAGCTGATGAATTTTATTGATCGAGTAAACAAATTTTCCTAATCTTTCTGTTCAAGCGCCATCTAC,2.45 RPM ratio (pull-down/input)
6,GATGATTGTTCTCCCAGCTGATGAATTTGTAATATCGAGTAAACAAATTTTCCTAATCTTTCTGTTCAAGCGCCATCTAC,1.36 RPM ratio (pull-down/input)
7,GATGATTGTTCTCCCAGCTGATGAATTTTTTACATCGAGTAAACAAATTTTCCTAATCTTTCTGTTCAAGCGCCATCTAC,0.953 RPM ratio (pull-down/input)
8,GATGATTGTTCTCCCAGCTGATGAATTTTAGGGATCGAGTAAACAAATTTTCCTAATCTTTCTGTTCAAGCGCCATCTAC,0.823 RPM ratio (pull-down/input)
9,GATGATTGTTCTCCCAGCTGATGAATTATCTACATCGAGTAAACAAATTTTCCTAATCTTTCTGTTCAAGCGCCATCTAC,1.12 RPM ratio (pull-down/input)
10,GATGATTGTTCTCCCAGCTGATGAATTTACGTCGTCGAGTAAACAAATTTTCCTAATCTTTCTGTTCAAGCGCCATCTAC,1.25 RPM ratio (pull-down/input)
11,GATGATTGTTCTCCCAGCTGATGAATTGTCGTATTCGAGTAAACAAATTTTCCTAATCTTTCTGTTCAAGCGCCATCTAC,1.14 RPM ratio (pull-down/input)
12,GATGATTGTTCTCCCAGCTGATGAATTTTTACCATCGAGTAAACAAATTTTCCTAATCTTTCTGTTCAAGCGCCATCTAC,1.01 RPM ratio (pull-down/input)
13,GATGATTGTTCTCCCAGCTGATGAATTAAGCCTATCGAGTAAACAAATTTTCCTAATCTTTCTGTTCAAGCGCCATCTAC,0.873 RPM ratio (pull-down/input)
14,GATGATTGTTCTCCCAGCTGATGAATTTTTAATATCGAGTAAACAAATTTTCCTAATCTTTCTGTTCAAGCGCCATCTAC,1.24 RPM ratio (pull-down/input)
15,GATGATTGTTCTCCCAGCTGATGAATTGGTTATTTCGAGTAAACAAATTTTCCTAATCTTTCTGTTCAAGCGCCATCTAC,1.13 RPM ratio (pull-down/input)
16,GATGATTGTTCTCCCAGCTGATGAATTTAGTCTCTCGAGTAAACAAATTTTCCTAATCTTTCTGTTCAAGCGCCATCTAC,0.934 RPM ratio (pull-down/input)
17,GATGATTGTTCTCCCAGCTGATGAATTTCTGTCTTCGAGTAAACAAATTTTCCTAATCTTTCTGTTCAAGCGCCATCTAC,0.89 RPM ratio (pull-down/input)

# — PMC12820563, “FoxP3 forms a head-to-head dimer in vivo and stabilizes its multimerization on adjacent microsatellites”
